TGFb inhibitor – TGF-b pathway inhibition; HepG2 CAGA-GFP TGF-b/SMAD3 reporter, GFP fluorescence, 18 h; TGF-beta stimulated, 500 pg/mL final; Potency, µM (top dose mostly 46.1 µM), for inactives: top-dose activity, negative = inhibition, most hits filed as inhibitors; 1.2% of 410,000 active; AID 588855; further: on the % scale 0 is the no-effect control and ±100 the full control effect; nearly all actives have a fitted effect of over 65% in size
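HEPG2 CAGA-GFP reporter cells (1000/well, DMEM with 1% FBS) received compounds, then recombinant TGF-beta at 500 pg/mL final for 18 hours at 37 degrees C. Per-cell GFP summed per well was normalised to unstimulated and stimulated DMSO controls before curve fitting.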
12-LOX inh – ALOX12 (human) lipoxygenase inhibition | P18054 | purified 12hLO, xylenol orange hydroperoxide absorbance | Potency, µM (series often up to 108 µM), for the others: top-dose activity change, negative = inhibition, actives largely listed as inhibitors | 1.1% of 580,000 active | AID 1671190; further: on the % scale 0 is the no-effect control and ±100 the full control effect
Target sequence (P18054 whole entry, looked up): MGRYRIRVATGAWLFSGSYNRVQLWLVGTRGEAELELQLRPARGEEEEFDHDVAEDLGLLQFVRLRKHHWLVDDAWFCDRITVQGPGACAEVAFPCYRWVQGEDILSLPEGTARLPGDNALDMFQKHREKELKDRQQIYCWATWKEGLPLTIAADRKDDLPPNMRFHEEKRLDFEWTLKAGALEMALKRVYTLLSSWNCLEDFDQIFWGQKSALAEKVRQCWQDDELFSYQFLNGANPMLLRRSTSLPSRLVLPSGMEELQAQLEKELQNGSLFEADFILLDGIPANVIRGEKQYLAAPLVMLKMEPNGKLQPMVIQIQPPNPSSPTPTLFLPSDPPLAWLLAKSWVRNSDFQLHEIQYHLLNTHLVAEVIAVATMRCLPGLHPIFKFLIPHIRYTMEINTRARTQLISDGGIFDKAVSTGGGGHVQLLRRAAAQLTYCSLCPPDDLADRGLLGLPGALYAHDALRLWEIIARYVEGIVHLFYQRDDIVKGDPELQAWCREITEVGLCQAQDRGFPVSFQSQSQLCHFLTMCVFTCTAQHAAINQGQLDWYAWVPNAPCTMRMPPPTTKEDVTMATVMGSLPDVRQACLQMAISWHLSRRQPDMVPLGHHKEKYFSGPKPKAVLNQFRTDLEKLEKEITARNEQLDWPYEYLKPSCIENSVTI
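Purified human 12hLO at 150 nM in 25 mM Hepes, 0.01% Triton X-100, pH 7.0, preincubated 15 min at room temperature with compound. Reaction started with 40 uM arachidonic acid, 30 min at room temperature. Hydroperoxide measured by Fe-xylenol orange, 573/405 nm absorbance ratio.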
ATXN2 expr inh – inhibitors of ATXN2 expression; HEK-293 ATXN2-luciferase reporter, luminescence, 24 h; Potency, µM (top dose mostly 57 µM), without a hit: at the highest dose activity change, negative = inhibition, hits mostly inhibitors; 0.72% of 360,000 active; further: on the % scale 0 is the no-effect control and ±100 the full control effect; nearly all actives have a fitted effect of over 55% in size
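ATXN2-luciferase reporter cells (luciferase flanked by upstream and downstream ATXN2 gene portions) were treated 24 h at 37 °C with compounds at up to 57 uM. SteadyGlo luminescence gave expression; GF-AFC fluorescence gave viability.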
ATXN viability – reduces viability in counter-screen for ATXN expression inhibitors | S2 cells (HEK-293 line with an ATXN2-luciferase reporter) viability, CellTiter-Fluor protease fluorescence, 24 h | Potency, µM (doses to about 56.7 µM), actives largely listed as cytotoxic | 0.49% of 400,000 active | AID 651635; further: nearly all actives have a fitted effect of over 40% in size
HepG2 tox – HepG2 cytotoxicity, counter-screen for TGF-b inhibitors. HepG2 CAGA-GFP viability, ATP luminescence, 18 h. Potency, µM (top dose mostly 46.1 µM), for inactives: at the highest dose activity change, negative = cytotoxicity, most hits filed as cytotoxic. 0.76% of 410,000 active. AID 588856
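HepG2 CAGA-GFP cells (1000/well, DMEM with 1% FBS) received compound, then TGF-beta at 500 pg/mL final, and were incubated 18 hours at 37 degrees C. Viability was read by CellTiter-Glo luminescence. Media-only wells were set as complete cell-killing and DMSO as no toxicity.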
* = called active by the depositor; ! = not confirmed by another sample; [ ] = dose if it differs, or a comment. A selection: hits, their analogues and other compounds. The true share with any hit is near 2.7%. The call rests on the fitted dose curve; in most records, active means well fitted curve in the direction sought with a large enough effect; inconclusive means small, poorly fitted or top-dose-only effect, or another doubt; inactive means no such curve, though single readings can be large; an effect the other way counts as inactive or inconclusive. Potency means the concentration at half of the fitted maximal effect.

For COc1ccc(-c2ccc(SC)nn2)cc1 the results were TGFb inhibitor -7%, 12-LOX inh 37%, ATXN2 expr inh inconclusive, ATXN viability inactive and HepG2 tox 7.1µM*.
For Cc1cnc(C(=O)N(C)Cc2ccc(Br)o2)cn1 the results were 12-LOX inh -11%.
Screening CC(=O)NNC(=S)Nc1cccc(C(F)(F)F)c1 returned 12-LOX inh -2%.
Screening Cc1nc(NC(=O)C2CC(=O)N(Cc3ccccn3)C2)sc1C (stereo not given) returned 12-LOX inh 26%.
`O=C(CCC1CCCC1)NCC12CC3CC(CC(C3)C1)C2` gave 12-LOX inh -46%.
For COc1ccc2cc(C(=O)NC3CCN(C(=O)c4ccccc4)CC3)c(C)nc2c1 the results were 12-LOX inh 8%.
COc1ccc(/C=C/C(=O)c2cc(F)ccc2OC(=O)c2ccc(OC)c(OC)c2)cc1OC was read as TGFb inhibitor 0%, 12-LOX inh -15%, ATXN viability inactive and HepG2 tox -30%.
Screening CCOC(=O)c1c(CC(C)C)csc1NC(=O)CCl returned TGFb inhibitor -10%, 12-LOX inh inconclusive, ATXN2 expr inh -18%, ATXN viability inconclusive and HepG2 tox 20µM*.
For O=C(Nc1cc(Cl)ccc1F)C1CC(=O)N(C2CCCC2)C1 (stereo not given) the results were 12-LOX inh -7%.
For Cn1ccnc1CN1CCCC(CCc2ccccc2)C1 (stereo not given) the results were 12-LOX inh 64%.
For COc1ccccc1NC(=O)COc1ccc(-c2nn(C)c(=O)c3ccccc23)cc1 the results were TGFb inhibitor 7.9µM*!, 12-LOX inh -6%, ATXN2 expr inh inconclusive, ATXN viability inactive and HepG2 tox -1%.
Screening CCC(=O)Nc1ccc(-c2csc(NCCOC)n2)cc1 returned 12-LOX inh 14µM*.
`N#C/C(=C\c1ccc(-c2ccc(F)cc2F)o1)c1nc2ccccc2[nH]1` gave TGFb inhibitor 189%, 12-LOX inh -17%, ATXN2 expr inh 0%, ATXN viability inactive and HepG2 tox -59%.
O=C(NCc1ccccc1Cn1cccn1)c1cn[nH]c1-c1ccccc1 was read as 12-LOX inh -1%.
`CCN1c2cc(C(=O)Nc3ccc(Br)cc3)ccc2C(=O)N2CCCCCC21` (stereo not given) gave 12-LOX inh -15%.
Screening CNC(=O)c1[nH]cnc1C(=O)N[C@@H](Cc1ccccc1)C(=O)OC(C)(C)C returned TGFb inhibitor -6%, 12-LOX inh 0%, ATXN2 expr inh -4%, ATXN viability inactive and HepG2 tox -9%.
For CN(C)CCCNC(=O)c1nc(-c2cccc3[nH]ccc23)no1 the results were 12-LOX inh 12%.
For CCOC(=O)c1ccc(NC(=O)c2ccc(C)c(S(=O)(=O)N3CCOCC3)c2)cc1 the results were TGFb inhibitor -6%, 12-LOX inh -24%, ATXN2 expr inh 25µM*, ATXN viability 28µM* and HepG2 tox -45%.
For CCN(CC)S(=O)(=O)c1ccc(NC(=O)c2ccc3c(=O)n4c(nc3c2)CCCCC4)cc1 the results were TGFb inhibitor inconclusive, 12-LOX inh 5%, ATXN2 expr inh 22µM* and HepG2 tox -32%.
Screening Cc1ccc2oc(C(=O)NCC(c3cccs3)N3CCOCC3)c(C)c2c1 (stereo not given) returned 12-LOX inh -5%.
`CCOC(=O)c1ccc(N2C(=O)c3[nH]nc(-c4ccc(C)cc4)c3C2c2cccc(F)c2)cc1` (stereo not given) gave TGFb inhibitor inconclusive, 12-LOX inh 0%, ATXN2 expr inh inconclusive, ATXN viability inconclusive and HepG2 tox 11µM*.
Screening O=C(Nc1nc2ccccc2[nH]1)c1ccccc1OC(F)F returned TGFb inhibitor inconclusive, 12-LOX inh 3%, ATXN2 expr inh inconclusive, ATXN viability inactive and HepG2 tox -26%.
COc1cc(/C=C2/C(=O)c3cccc([N+](=O)[O-])c3C2=O)c(Br)cc1O was read as TGFb inhibitor inconclusive, 12-LOX inh 18µM*, ATXN2 expr inh 22µM* and HepG2 tox -33%.
`NCC12CC3CC(C1)CC(c1ccc(Br)cc1)(C3)C2` gave TGFb inhibitor inconclusive, 12-LOX inh -29% and HepG2 tox 13µM*.
For Cc1cc(C)c(OC(=O)c2cccc(C#N)c2)c(C)c1 the results were 12-LOX inh -36%.
`O=c1c2cc(Br)ccc2nc(-c2cccc(C(F)(F)F)c2)n1O` gave TGFb inhibitor inconclusive, 12-LOX inh inconclusive, ATXN2 expr inh inconclusive, ATXN viability inconclusive and HepG2 tox 14µM*.
O=C(CC(c1ccccc1)c1cc(Br)ccc1O)NCC1(c2ccccc2)CCCC1 (stereo not given) was read as TGFb inhibitor 18µM*, 12-LOX inh inconclusive, ATXN2 expr inh inconclusive, ATXN viability 35µM* and HepG2 tox -99%.
Screening O=C(C=Cc1ccccc1O)c1ccccc1O returned TGFb inhibitor inconclusive, 12-LOX inh -24%, ATXN2 expr inh -24%, ATXN viability inconclusive and HepG2 tox 22µM*.
`CCCN1C(=O)/C(=C/c2ccc(C)o2)SC1=Nc1ccc(OC)cc1` gave TGFb inhibitor 18%, 12-LOX inh 13µM*, ATXN2 expr inh -12%, ATXN viability inactive and HepG2 tox -6%.
Screening O=C(CCN1C(=O)c2ccccc2C1=O)Oc1ccc2ccccc2c1 returned TGFb inhibitor 27%, 12-LOX inh 0%, ATXN2 expr inh 0%, ATXN viability inactive and HepG2 tox 5%.
Cc1nn(CCc2nc(-c3ccco3)cs2)c2[nH]c(=O)cc(C(F)(F)F)c12 was read as TGFb inhibitor -3%, 12-LOX inh 7.9µM*, ATXN2 expr inh -2%, ATXN viability inactive and HepG2 tox 13%.
COc1ccc(C2C=C(c3ccc(Cl)cc3)Nc3nc(-c4ccc(Cl)cc4)nn32)cc1 (stereo not given) was read as TGFb inhibitor 4%, 12-LOX inh 5.6µM*, ATXN2 expr inh inconclusive, ATXN viability inconclusive and HepG2 tox -11%.
COc1cccc(OCCn2cc(C=O)c3ccccc32)c1 was read as TGFb inhibitor 3.5µM*, 12-LOX inh 0%, ATXN2 expr inh -18%, ATXN viability inactive and HepG2 tox -31%.

Assay outcomes: PubChem, National Center for Advancing Translational Sciences (NCATS)
